In PubChem BioAssay AID651815 (National Center for Advancing Translational Sciences (NCATS), 2012):
Where “and” joins values, the source holds several entries; their conditions need not be identical. Equal values may be shown once. Out of some 2,100 compounds screened, about 1,100 (52%) were called active. Inconclusive results (about 29%) are left out. The call rests on the fitted dose curve; in most records, active means well fitted inhibition curve with a large enough effect; inconclusive means small, poorly fitted or top-dose-only effect; inactive means no such curve, though single readings can be large or run the other way. So high a share suggests a set chosen from earlier hits. This is one part of the list.

What follows are molecules tested against DNA dC->dU-editing enzyme APOBEC-3F (Homo sapiens) (UniProt Q8IUX4) (assay: qHTS for inhibitors of Vif-A3F interactions: Cherry picks counterscreen). Settings: HeLa A3F-eYFP/Vif cells, eYFP fluorescence, 24 h; series mostly up to 46.1 µM.
In short: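 HeLa cells stably expressing A3F-eYFP and Vif, cultured overnight, then treated 24 h at 37 degrees C with compounds at several concentrations; yellow fluorescence (488 nm Ex/500-530 nm Em) imaged on Acumen; MG132 positive control.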
Further: nearly all actives have a fitted effect of over 65% in size.
Potency means the concentration at half of the fitted maximal effect.

Sequence of DNA dC->dU-editing enzyme APOBEC-3F (Homo sapiens) (Q8IUX4 whole entry, looked up): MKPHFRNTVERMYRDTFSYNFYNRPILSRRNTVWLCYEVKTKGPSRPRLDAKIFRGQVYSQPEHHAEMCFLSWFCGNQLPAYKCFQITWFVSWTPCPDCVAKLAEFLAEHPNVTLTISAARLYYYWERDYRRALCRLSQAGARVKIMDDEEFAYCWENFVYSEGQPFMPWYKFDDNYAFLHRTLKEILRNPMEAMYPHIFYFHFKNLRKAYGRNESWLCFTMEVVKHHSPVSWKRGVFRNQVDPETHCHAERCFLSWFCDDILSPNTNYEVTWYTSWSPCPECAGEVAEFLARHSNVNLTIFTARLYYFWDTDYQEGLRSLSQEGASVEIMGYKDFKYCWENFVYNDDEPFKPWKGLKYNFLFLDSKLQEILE

Row | Compound | Potency
1 | Cc1cc(/C=N/NC(=O)c2cc3ccccc3o2)c(C)n1C | inactive
2 | N=c1n(CC(=O)c2ccc([N+](=O)[O-])cc2)c2ccccc2n1Cc1ccccc1 | 20.6 µM (active)
3 | Cc1ccc2nc(-c3ccccn3)c(NC3CCCC3)n2c1 | inactive
4 | O=C(Nc1nc2ccc(S(=O)(=O)N3CCCC3)cc2s1)C1CCCCC1 | 4.44 µM (active)
5 | O=C(c1[nH]c(C(F)(F)F)nc1-c1ccccc1)N1CCN(c2ccccc2)CC1 | 2.23 µM (active)
6 | COc1cccc(Nc2nc(Nc3ccc(Cl)c(C(=O)O)c3)nc(C)c2[N+](=O)[O-])c1 | inactive
7 | CCCCOc1ccc2c(c1)/C(=C(\C(Cl)=C(Cl)Cl)[N+](=O)[O-])N2 | inactive
8 | O=C(Cn1nc2c(cc1=O)CCCC2)NCc1ccc(Cl)cc1 | 16.4 µM (active)
9 | O=C1c2cccc3c(N4CCCCC4)ccc(c23)C(=O)N1CCO | 17.7 µM (active)
10 | O=C1/C(=C\c2ccc(O)cc2)SC(=S)N1Cc1ccccc1 | inactive
11 | COc1cccc(Cn2c(-c3nonc3N)nc3ccccc32)c1 | 1.58 µM (active)
12 | COc1ccc(/C=C/C=C2\NC(=S)NC2=O)cc1 | inactive
13 | CN(Cc1cnn(Cc2ccccc2)c1)C(=O)c1cccc(S(=O)(=O)N2CCOCC2)c1 | 11.2 µM (active)
14 | Cc1ccc(S(=O)(=O)N2CCCCC2CCNC(=O)C(=O)NCc2ccco2)cc1 (stereo not drawn) | 14 µM (active)
15 | CCOC(=S)SCC(=O)N1CCc2cc(OC)ccc2C1C1C(=O)CCCC1=O (stereo not drawn) | 15.8 µM (active)
16 | CCCOc1ccc(C(=O)Nc2cccc(NC(=O)c3ccc(Cl)cc3Cl)c2)cc1 | 20.6 µM (active)
17 | COc1ccc(-c2n[nH]c3c2CN(C(=O)c2ccc(OC)c(OC)c2)CC3)cc1 | 4.44 µM (active)
18 | Cc1cccc(-n2c(N)c(-c3nc4ccccc4n3C)c3nc4ccccc4nc32)c1 | inactive
19 | Cc1cc(N2CCCC2)ccc1/C=C1/C(=O)N(C)C(=S)N1C | inactive
20 | COc1ccc(-c2ccc3c(c2)S(=O)(=O)c2cccc(C(=O)NCCOc4ccccc4)c2C3=O)cc1OC | 14 µM (active)
21 | COc1ccc(C(=O)c2sc3nc(C)cc(-c4cccs4)c3c2N)cc1 | 20.6 µM (active)
22 | CCOc1ccc(C(C)=O)cc1COc1cccnc1[N+](=O)[O-] | 9.94 µM (active)
23 | COc1ccc2ccccc2c1C1NC(=O)c2ccccc2N1 (stereo not drawn) | 4.98 µM (active)
24 | Cc1ccc(C)c(N2CCN(C(=O)c3cccn4c(=O)c5sccc5nc34)CC2)c1 | 15.8 µM (active)

Row | Compound | Potency
25 | COc1cc(/C=C(\C#N)c2nc3ccc(C)cc3[nH]2)ccc1OC(C)C | 20.6 µM (active)
26 | CC1(C)CCN2CCC(C)(C)c3c(O)ccc1c32 | 14 µM (active)
27 | COc1ccc2c(c1)c1nc3ccccc3nc1n2Cc1ccc(OC)c(OC)c1 | 18.4 µM (active)
28 | O=C1c2ccccc2-c2onc3c(N4CCN(C5CCCCC5)CC4)cc(NCCO)c1c23 | 5.8 µM (active)
29 | Cc1oc(C)c2c(=O)ccc3c(c12)OC(N)=C(C#N)C3c1ccc(F)cc1 (stereo not drawn) | inactive
30 | Cc1ccccc1NCC(=O)N=Nc1c(O)[nH]c2ccc([N+](=O)[O-])cc12 | inactive
31 | COc1ccc(S(=O)(=O)Nc2cccc(-c3ccc4nncn4n3)c2)cc1 | 3.14 µM (active)
32 | CCN(CC)c1ccc(/C=N/NC(=O)c2ccco2)cc1 | 6.27 µM (active)
33 | COc1ccc(-c2cnc3c(c2)CCC3(C#N)C#N)cc1 | 14 µM (active)
34 | CNC(=S)N/N=C/c1ccc(N2CCOCC2)s1 | inactive
35 | CCC(C)Sc1cc(-c2nc3ccccn3c2NC2CCCCC2)ccc1OC (stereo not drawn) | inactive
36 | Cc1ccccc1NC(=O)c1sc2nc3c(c(-c4ccco4)c2c1N)CCC3 | inactive
37 | CC1(C(=O)NCc2ccco2)Cc2c(-c3cccc(C(N)=O)c3)ccnc2O1 (stereo not drawn) | 14 µM (active)
38 | Cc1ccc2nc(/C(C#N)=C/c3ccc(-c4ccc(F)cc4F)o3)[nH]c2c1 | 4.61 µM (active)
39 | Cc1c(/C=N\NC(=O)c2cc3ccccc3o2)c2ccccc2n1C | 5.59 µM (active)
40 | CC(=O)Nc1ccc(S(=O)(=O)N2CCSc3ccccc32)cc1 | 2.5 µM (active)
41 | CN1C2CCC1/C(=C\c1ccccc1)C(=O)/C2=C\c1ccccc1 | 15.8 µM (active)
42 | COc1ccccc1CNc1nc2ccc(C)cc2n2nnnc12 | 23.1 µM (active)
43 | C/C(=N\NC(N)=S)C12CC3CC(CC(C3)C1)C2 | inactive
44 | N#C/C(=C\c1ccc(-c2ccc(F)cc2F)o1)c1nc2ccccc2[nH]1 | 20.6 µM (active)
45 | CC(=O)Nc1ccc(-c2ccnc3c2CC(C(=O)Nc2cccc(N(C)C)c2)O3)cc1 (stereo not drawn) | 12.5 µM (active)
46 | CNCC(O)Cn1c2c(c3ccccc31)CCCC2 (stereo not drawn) | inactive
47 | O=c1c2ccccc2nc(/C=C/c2ccc([N+](=O)[O-])o2)n1CCCO | 23.1 µM (active)
48 | CCCN1CCc2c(sc(NC(=S)NC(=O)c3ccccc3)c2C#N)C1 | 16.4 µM (active)

Row | Compound | Potency
49 | O=C(c1ccccn1)C1CCCN(Cc2cn[nH]c2-c2cc3ccccc3o2)C1 (stereo not drawn) | inactive
50 | C[C@H]1CN([C@@H](C)CO)C(=O)Cc2cc(NC(=O)CCC(F)(F)F)ccc2O[C@H]1CN(C)S(=O)(=O)c1ccc(F)cc1 | 12.5 µM (active)
51 | COC(=O)c1cccc(NS(=O)(=O)c2ccc(OC)cc2)c1C | 3.53 µM (active)
52 | Cc1cc2cc(C#N)c(SCC(=O)Nc3nonc3C)nc2cc1C | 23.1 µM (active)
53 | CC(C)Cn1c(N)c(C(=O)COC(=O)c2ccc([N+](=O)[O-])o2)c(=O)n(C)c1=O | inactive
54 | CCc1nc(Nc2ccc3nccnc3c2)c2oc3ccccc3c2n1 | 23.1 µM (active)
55 | CCCCN(CCCC)S(=O)(=O)c1ccc(C(=O)Nc2sc3c(c2C(N)=O)CCN(CC)C3)cc1 | 25.9 µM (active)
56 | COc1ccc(NC(=O)C2(C)Cc3c(-c4cccc(NC(C)=O)c4)ccnc3O2)cc1 (stereo not drawn) | 2.8 µM (active)
57 | CCOc1ccc(C2CC(c3c(O)c4ccccc4oc3=O)=NN2c2ccccc2)cc1OC (stereo not drawn) | 14.6 µM (active)
58 | CCN(CC)c1ccc(/C=C/c2cc(-c3ccccc3)c3ccccc3n2)cc1 | 7.04 µM (active)
59 | NC(=O)CSc1nc2c(sc3ccccc32)c(=O)n1CCCC(=O)NCC1CCCO1 (stereo not drawn) | inactive
60 | COc1ccc(C(=O)C[n+]2cc(Br)cc3ccccc32)cc1 | 16.4 µM (active)
61 | c1ccc2c(c1)nc(N1CCOCC1)c1nnnn12 | 20.6 µM (active)
62 | CC(C)(C)OC(=O)NC(Cc1ccccc1)C(=O)N1CCC(C(=O)NCC(=O)Nc2ccc(F)cc2)CC1 (stereo not drawn) | 23.1 µM (active)
63 | CC1(C)Cc2nc3sc4c(=O)n(CC(=O)NCc5ccccc5)cnc4c3cc2CO1 | 2.23 µM (active)
64 | CC(C)(C)c1ccc(Oc2ccc(NC(=O)c3ccccc3C(=O)O)cn2)cc1 | inactive
65 | CCCN1C(=O)S/C(=C\c2ccc(N3CCOCC3)o2)C1=O | 3.96 µM (active)
66 | C/C(=N\NC(=O)c1c(Cl)c(C)nn1C)c1ccc(NC(=O)C2CCC2)cc1 | 1.4 µM (active)
67 | Cc1ccc2nc(/C(C#N)=C/c3ccc(-c4ccccc4C(=O)O)o3)[nH]c2c1 | 4.61 µM (active)
68 | O=S(=O)(Nc1nc2ccccc2nc1N1CCN(c2ccccc2)CC1)c1ccc(F)cc1 | 18.4 µM (active)
69 | O=[N+]([O-])c1cc(-c2nc(-c3ccccc3)no2)ccc1NCc1ccco1 | 13 µM (active)
70 | CC(=O)Nc1ccc(Nc2c3c4c(cccc4n(C)c2=O)C(=O)c2ccccc2-3)cc1 | inactive
71 | COc1ccc(C2CC(c3ccncc3)=NN2c2ccc(S(N)(=O)=O)cc2)cc1 (stereo not drawn) | 20.6 µM (active)
72 | CSCC[C@H](NC(=O)[C@H](Cc1ccccc1)n1c(=O)[nH]c2ccccc2c1=O)C(=O)N1CCC[C@@H]1C(=O)O | inactive

Row | Compound | Potency
73 | CCc1ccc(N=Nc2ccc(O)c3[nH]cnc23)cc1 | 8.2 µM (active)
74 | Cc1ccc(Cl)cc1NC(=O)Nc1cn(CC(C)C)c(=O)c2ccccc12 | inactive
75 | CS(=O)(=O)N(CC(=O)N1CCN(Cc2ccccc2)CC1)c1ccccc1F | inactive
76 | CC(C)OC(=O)c1c2c(n3ccccc13)C(=O)c1ccccc1C2=O | 8.2 µM (active)
77 | CC(=O)Nc1ccc(S(=O)(=O)N2c3ccccc3C(C)=CC2(C)C)cc1 | 2.23 µM (active)
78 | COc1ccc(-c2csc(NC(=S)NC(=O)/C=C/c3ccco3)n2)cc1Br | 6.27 µM (active)
79 | COc1ccc(N=Cc2c(O)n(-c3cccc(C)n3)c(=O)c3ccccc23)c(OC)c1 | 23.1 µM (active)
80 | Cn1cc(C2=C(c3ccc(Cl)cc3Cl)C(=O)NC2=O)c2ccccc21 | 14.6 µM (active) and 20.6 µM (active)
81 | CCC(=C/c1sc2ccc3ccccc3c2[n+]1C)/C=C1\Sc2ccc3ccccc3c2N1C | inactive
82 | Cc1ccc(CNC(=O)c2ccc3c(c2)NC(=O)C(CS(=O)(=O)Cc2cccc(C)c2)N3)cc1 (stereo not drawn) | 18.4 µM (active)
83 | COc1cc(/C=C(\C#N)c2nc3ccccc3s2)ccc1OCC(=O)Nc1ccccc1 | 15.8 µM (active)
84 | Nc1c(C(=O)N/N=C/c2ccccc2Cl)oc2nc(-c3ccccc3)cc(-c3ccco3)c12 | 10.3 µM (active)
85 | O=c1c2cc3ccccc3n2cnn1Cc1ccccc1F | 14 µM (active)
86 | O=C(NCc1cc(C(F)(F)F)ccc1Cl)c1cccc2c1C(=O)c1ccc(N3CCC(Cc4ccccc4)CC3)cc1S2(=O)=O | 14 µM (active)
87 | COc1cccc2sc(Nc3nc(-c4cc5ccccc5oc4=O)cs3)nc12 | 3.14 µM (active)
88 | O=C1CCCN1c1ccc(S(=O)(=O)Nc2ccc3c(c2)OCCO3)cc1 | 3.96 µM (active)
89 | Nc1ccccc1/C=C/c1ccnc2ccccc12 | 16.4 µM (active)
90 | O=[N+]([O-])c1ccc(C2=NN(c3ccccc3)C(c3ccco3)C2)cc1 (stereo not drawn) | 1.58 µM (active)
91 | ClCC1NCC(c2ccccc2Cl)c2c1[nH]c1ccccc21 (stereo not drawn) | inactive
92 | CCN(CC)c1ccc2c(c1)OC(N)=C(C#N)C2c1cccnc1 (stereo not drawn) | 14 µM (active)
93 | COc1ccc2oc(=O)c(-c3nc4ccccc4o3)cc2c1 | 14.6 µM (active)
